Screens as filed in PubChem.
PD-1 reverse act: activators reversing PD-1 mediated T-cell inhibition, primary screen, luminescence, primary human CD4 T cells, PD-L1 beads; CellTiter-Glo 96 h; activation, % (no concentration beside the values); 29,000 tested, under 10 active; AID 2316, 2010; call rule not given here;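 also: 0% = median vehicle wells and 100% = positive control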
STK33 kin inh: STK33 kinase inhibitors, primary screen, biochemical, luminescence, ADP-Glo, MBP substrate; inhibition, % at 12.5 µM; 27,000 compounds, 0.44% hits; Serine/threonine-protein kinase 33 (Homo sapiens), Q9BYT3; in the data active = inhibition above about 20%
Target sequence (Q9BYT3 whole entry, looked up): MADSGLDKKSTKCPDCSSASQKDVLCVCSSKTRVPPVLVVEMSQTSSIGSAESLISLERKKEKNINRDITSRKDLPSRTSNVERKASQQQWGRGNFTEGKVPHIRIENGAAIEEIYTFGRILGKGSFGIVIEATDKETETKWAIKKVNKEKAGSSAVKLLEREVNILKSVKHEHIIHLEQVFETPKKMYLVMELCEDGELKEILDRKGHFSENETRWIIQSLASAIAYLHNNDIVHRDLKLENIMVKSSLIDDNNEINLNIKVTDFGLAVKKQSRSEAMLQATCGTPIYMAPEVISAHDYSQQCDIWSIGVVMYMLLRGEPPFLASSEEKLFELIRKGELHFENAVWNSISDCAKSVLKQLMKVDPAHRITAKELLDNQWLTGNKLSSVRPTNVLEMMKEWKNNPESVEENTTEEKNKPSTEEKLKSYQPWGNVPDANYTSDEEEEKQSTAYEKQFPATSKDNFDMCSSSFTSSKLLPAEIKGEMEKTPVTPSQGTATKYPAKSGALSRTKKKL
NOMO-1 viab: NOMO-1 AML cell viability reduction, primary screen, STK33 inhibitor project, CellTiter-Glo luminescence. NOMO-1 AML viability, 72 h. inhibition, % (no concentration beside the values). 37,000 compounds, 7.5% hits; in the data active = inhibition above about 80%
* marks the source's active call; other numbers are inactive results; ? = inconclusive; . = no result shown. The full list was thinned out, with hits kept by preference.

SMILES | PD-1 reverse act | STK33 kin inh | NOMO-1 viab
O=C(NCCN1CCOCC1)C(=O)Nc1cccc(F)c1 | 1 | -2 | 4
Cc1c(Cl)cccc1NC(=O)CSc1nnc(-c2ccc([N+](=O)[O-])cc2)n1C | . | -2 | 2
Cn1c(Cc2ccccc2)nnc1Sc1ccc([N+](=O)[O-])cc1C(=O)N1CCOCC1 | . | 3 | -3
C[C@@H]1CN([C@H](C)CO)C(=O)Cc2cc(NC(=O)Cc3cn(C)c4ccccc34)ccc2O[C@@H]1CN(C)Cc1ccc(Oc2ccccc2)cc1 | -9 | -1 | 116*
C[C@@H]1CN([C@H](C)CO)C(=O)c2cccc(NC(=O)Nc3ccc(F)cc3)c2O[C@H]1CN(C)Cc1ccc(C(=O)Nc2ccccc2N)cc1 | -3 | . | 127*
C[C@H](CO)N1C[C@H](C)[C@H](CN(C)CC2CC2)Oc2ccc(NC(=O)Nc3ccc(F)cc3)cc2CC1=O | . | -2 | -8
C[C@@H]1CN([C@@H](C)CO)C(=O)c2cc(NC(=O)Nc3cccc4ccccc34)ccc2O[C@H]1CN(C)Cc1ccc2c(c1)OCO2 | 1 | -1 | 28
COc1ccccc1CCNC(=O)c1cc(-c2ccncc2)nc2ccc(Br)cc12 | -5 | -1 | 94*
COC(=O)c1ccccc1NC(=O)CSc1nc2cc3ccccc3cc2[nH]1 | . | 9 | 5
CC(C)NC(=O)Nc1cccc2c1O[C@H](CN(C)Cc1ccc(C(=O)Nc3ccccc3N)cc1)[C@H](C)CN([C@@H](C)CO)C2=O | -3 | . | 139*
CCc1ccccc1NC(=O)CN(C)S(=O)(=O)c1ccc2ccccc2c1 | 1 | -5 | -5
COc1ccc(-c2nc3ccc4ccccc4c3c3c2CCC3)cc1 | 0 | . | -5
C=C1C(=O)O[C@@H]2/C=C(\C)[C@@H](OC(=O)C(O)C(C)C)C/C=C(/C)C[C@@H](OC(=O)/C(=C/CO)CO)[C@@H]12 (stereo partly specified) | -23 | -4 | 121*
C/C(=N\O)C12CC3(C)CC(C)(CC(C)(C3)C1)C2 | -2 | . | 120*
C[C@@H]1CCCCO[C@H](CN(C)C(=O)Nc2cccc3ccccc23)[C@@H](C)CN([C@H](C)CO)C(=O)c2cc(NS(=O)(=O)c3ccccc3)ccc2O1 | 0 | -1 | 41
CCn1c(=NC(=O)c2ccc(S(=O)(=O)N(C)C)cc2)sc2ccccc21 | 0 | . | 87*
COc1cc(OC)cc(-c2nnc(SCC(=O)Nc3ccccc3)o2)c1 | -3 | 0 | -23
COc1ccc(NC(=O)Nc2ccc3c(c2)CC(=O)N([C@H](C)CO)C[C@H](C)[C@H](CN(C)Cc2ccc(C(=O)Nc4ccccc4N)cc2)O3)cc1 | -4 | . | 127*
CC1=NN(c2ccccc2)C(=O)C1C (stereo unspecified) | 2 | 0 | 37
C[C@@H]1CCCCO[C@H](CN(C)CC2CCCCC2)[C@@H](C)CN([C@H](C)CO)C(=O)c2cc(NC(=O)c3ccncc3)ccc2O1 | -2 | -1 | 18
COc1ccc(-c2cc(C(F)(F)F)nc(SCC(=O)Nc3ccccc3C)n2)cc1 | . | 0 | .
COc1ccc([Si](C)(C)[C@@H]2[C@@H](CCO)O[C@]3(C(=O)N(Cc4ccc(N5CCOC5=O)cc4)c4ccccc43)[C@H]2C)cc1 | . | 20* | .
C[C@H]1CN([C@@H](C)CO)C(=O)Cc2cc(NC(=O)CCCCCC(=O)Nc3ccccc3N)ccc2O[C@H]1CN(C)CC1CCCCC1 | -1 | . | 138*
C[C@H](CO)N1C[C@H](C)[C@H](CN(C)S(=O)(=O)c2ccc(Cl)cc2)Oc2ccc(NC(=O)CCC(F)(F)F)cc2CC1=O | . | -5 | 121*
O=C(c1cccs1)N1N=C2c3ccccc3CCC2C1c1ccccc1Cl (stereo unspecified) | 0 | . | 70
SMILES | PD-1 reverse act | STK33 kin inh | NOMO-1 viab
COc1cc(S(=O)(=O)Nc2ccncc2)c(OC)cc1Cl | . | 2 | 8
O=C(NCc1ccco1)c1ccc(NC(=O)c2ccco2)cc1 | . | 4 | -21
C[C@@H]1CN([C@H](C)CO)C(=O)Cc2cc(NC(=O)CCCCCC(=O)Nc3ccccc3N)ccc2O[C@@H]1CN(C)Cc1ccc(-c2ccccc2)cc1 | -3 | . | 141*
COc1cccc(OCC(=O)Nc2ccc(Sc3ccc([N+](=O)[O-])cc3)cc2)c1 | 0 | -4 | 25
C(=Nc1cccc2ccccc12)c1c[nH]c2ccccc12 | 1 | . | 72
N#Cc1c(SCc2ccccc2Cl)nc2c(c1C(F)(F)F)CCc1occc1-2 | -3 | . | ?
COc1ccc(OC)c(NC(=O)c2ccc(C)c(S(=O)(=O)Nc3ccc(C)cc3)c2)c1 | -5 | -2 | 103*
O=C1c2ccccc2C(=O)N1CC1CCN(Cc2ccc(OCCO)cc2)CC1 | . | 1 | .
COc1cc(Cl)c(C(Nc2ccccn2)c2cc(Cl)c3cccnc3c2O)cc1OC (stereo unspecified) | . | 4 | 110*
C[C@@H]1CCCCO[C@@H](CN(C)C)[C@@H](C)CN([C@H](C)CO)C(=O)c2cc(NC(=O)c3ccccc3)ccc2O1 | . | . | 123*
COc1ccc(CN(C)C[C@H]2Oc3ccc(NC(=O)CCN4CCOCC4)cc3C(=O)N([C@H](C)CO)C[C@H]2C)cc1 | 0 | . | 8
COC(=O)c1c(NC(=O)Cn2cc([N+](=O)[O-])cn2)sc2c1CCCC2 | 0 | 2 | 21
C[C@@H]1CCCCO[C@@H](CN(C)Cc2ccc(C(=O)Nc3ccccc3N)cc2)[C@@H](C)CN([C@H](C)CO)C(=O)c2cc(NC(=O)Nc3ccccc3)ccc2O1 | 1 | . | ?
C[C@@H]1CN([C@H](C)CO)C(=O)c2cccc(NC(=O)c3ccc(-c4nccs4)cc3)c2O[C@H]1CN(C)Cc1ccc(Oc2ccccc2)cc1 | 1 | . | 61
C[C@H]1CN([C@@H](C)CO)C(=O)c2cccc(NC(=O)Nc3ccccc3)c2O[C@@H]1CN(C)C(=O)Nc1ccc(C(F)(F)F)cc1 | -1 | . | 6
Cc1ccccc1NC(=O)CCCC(=O)O | 2 | -1 | -13
C[C@@H]1CN([C@H](C)CO)C(=O)Cc2cc(NC(=O)CCCCCC(=O)Nc3ccccc3N)ccc2O[C@@H]1CN(C)Cc1ccc(Cl)c(Cl)c1 | -3 | . | 137*
C[C@@H]1CN([C@@H](C)CO)C(=O)Cc2cc(NC(=O)CCCCCC(=O)Nc3ccccc3N)ccc2O[C@@H]1CN(C)C(=O)Nc1ccccc1 | 1 | . | 4
CCC(=O)Nc1ccc(Cl)c(NC(=O)COc2cccc3ccccc23)c1 | . | 4 | -1
C=C1C(=O)O[C@@H]2[C@H]3C(=C)[C@@H](O[C@@H]4O[C@H](CO)[C@@H](OC(=O)/C=C/c5ccc(O)c(O)c5)[C@H](O)[C@H]4O)C[C@H]3C(=C)C[C@@H](O)[C@@H]12 | . | 7 | .
CNC(=S)N(Cc1ccncc1)C1CC(=O)N(c2ccc(OC)cc2)C1=O (stereo unspecified) | -1 | -2 | 1
Cc1ccc(N(C(=O)COc2ccc(C)cc2C)C2C=CS(=O)(=O)C2)cc1 (stereo unspecified) | . | -1 | -7
C[C@@H]1CN([C@H](C)CO)C(=O)Cc2cc(NC(=O)CCCCCC(=O)Nc3ccccc3N)ccc2O[C@H]1CN(C)Cc1ccc(-c2ccccc2)cc1 | 0 | . | 140*
O=C(CSc1nnnn1-c1ccccc1)Nc1ccc(-c2nc3ccccc3s2)cc1 | 0 | 10 | 41
